Assay results as given in PubChem BioAssay (EPA / NIEHS).
Several values for one entry are separate records, joined by “and”; a condition that tells them apart may be missing. Identical values can stand only once. Inconclusive results are not listed. Activity calls are given as the source filed them. How the source made its calls: active means hit-call score of the fitted dose curve at least 0.9, where 1 is the maximum; inconclusive means response in the unintended direction; inactive means score below 0.9.

What follows are compounds tested against human Mitogen-Activated Protein Kinase 1 (MAPK 1), MAPK1 (gene 5594) (UniProt P28482) (assay: NVS_ENZ_hMAPK1: NovaScreen (NVS) Enzymatic Assay for human Mitogen-Activated Protein Kinase 1 (MAPK 1) (AID 2283175)).
Chain of human Mitogen-Activated Protein Kinase 1 (MAPK 1), MAPK1 (gene 5594) (P28482 whole entry, looked up): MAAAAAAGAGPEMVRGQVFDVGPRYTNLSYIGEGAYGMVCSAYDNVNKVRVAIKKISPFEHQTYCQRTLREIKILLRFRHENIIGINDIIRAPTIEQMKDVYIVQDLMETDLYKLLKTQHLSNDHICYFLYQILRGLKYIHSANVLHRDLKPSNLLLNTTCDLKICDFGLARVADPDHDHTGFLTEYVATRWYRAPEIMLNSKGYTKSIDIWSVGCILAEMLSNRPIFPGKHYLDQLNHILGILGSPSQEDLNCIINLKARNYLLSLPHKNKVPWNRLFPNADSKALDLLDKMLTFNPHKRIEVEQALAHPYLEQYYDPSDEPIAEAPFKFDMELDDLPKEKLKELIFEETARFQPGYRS
Protocol: NVS_ENZ_hMAPK1 is a biochemical, single-readout assay that uses extracted gene-proteins in a cell-free assay. Measurements were taken 1 hour after chemical dosing in a 384-well plate.NVS_ENZ_hMAPK1 is one of one assay component(s) measured or calculated from the NVS_ENZ_hMAPK1 assay. It is designed to make measurements of enzyme activity, a form of enzyme reporter, as detected with fluorescence intensity signals by Fluorescence and electrophoretic mobility shift technology.Data from the assay component NVS_ENZ_hMAPK1 was analyzed into 1 assay endpoint. This assay endpoint, NVS_ENZ_hMAPK1, was analyzed in the positive analysis fitting direction relative to DMSO as the negative control and baseline of activity. Using a type of enzyme reporter, loss-of-signal activity can be used to understand changes in the enzymatic activity as they relate to the gene MAPK1. Furthermore, this assay endpoint can be referred to as a primary readout, because this assay has produced multiple assay endpoints where this one serves a enzymatic activity function. To generalize the intended target to other relatable targets, this assay endpoint is annotated to the kinase intended target family, where the subfamily is serine/threonine kinase.
Binding assays used specific radioligands (tritiated, iodinated) with non-radioactive competitive displacement ligands in agonist or antagonist protocols (as indicated) and various reference compounds and inhibitors to titrate specific binding to receptors and transporters. Most enzyme assays (CYPs, kinases, phosphatases, proteases, HDACs) used recombinant protein and specific substrates (fluorescence mostly, some colorimetric and radioactive) and inhibitors, followed by a biochemical separation of substrate and product. All assays for the biochemical HTS were initially run in duplicate at a single concentration (10 uM for CYP450 assays and 25 uM for all others). Assay-chemical combinations meeting a pre-defined threshold (e.g., 30% inhibition and other criteria defined below) were then run in singleton concentration-response format with maximum concentration of 20 uM for CYPs and 50 uM for all others. Each assay was run with positive and negative controls, and concurrent controls on every plate. The follow-up (secondary) screen tested active chemical-pairs in concentration series, as well as a few additional assays not tested in the primary screen, some selected negative inactives, and several cases re-run in the concentration series for confirmatory purposes.
In the case of `O=C(O)c1cccc(C[C@@H]2COc3ccc(OCc4nc5cc(F)ccc5s4)cc3[C@@H]2O)c1`, the outcome is reported as “inactive”.
With `C[Si]1(C)O[Si](C)(C)O[Si](C)(C)O[Si](C)(C)O1` the outcome was “inactive”.
`CN(C)C(=O)NC1(c2ccccc2)CCN(CCC[C@]2(c3ccc(Cl)c(Cl)c3)CCCN(C(=O)c3ccccc3)C2)CC1` was tested, and the outcome was “inactive”.
In the case of `CCCCCCCC=O`, the outcome is reported as “inactive”.
With `CC(C)(c1ccc(O)cc1)c1ccc(O)cc1` the outcome was “inactive”.
For `Cc1cn([C@H]2C[C@H](N=[N+]=[N-])[C@@H](CO)O2)c(=O)[nH]c1=O`, the outcome was “inactive”.
For `CCc1c(C(=O)NN2CCCCC2)nn(-c2ccc(Cl)cc2Cl)c1-c1ccc(Br)cc1`, the outcome was “inactive”.
In the case of `c1ccc2ccccc2c1`, the outcome is reported as “inactive”.
`S=C([S-])NCCNC(=S)[S-].[Mn+2]` was tested, and the AC50 was 5.17 µM (active).
With `COCCOC[C@H](CC1(C(=O)NC2CCC(C(=O)O)CC2)CCCC1)C(=O)Oc1ccc2c(c1)CCC2` (stereo partly drawn) the outcome was “inactive”.
For `Cc1ccc(-c2cc(C(F)(F)F)nn2-c2ccc(S(N)(=O)=O)cc2)cc1`, the outcome was “inactive”.
In the case of `NCCO`, the outcome is reported as “inactive”.
`CCOC(N)=O` was tested, and the outcome was “inactive”.
In the case of `Nc1ccn([C@@H]2O[C@H](CO)[C@@H](O)[C@@H]2O)c(=O)n1`, the outcome is reported as “inactive”.
With `CCCc1cc(=O)[nH]c(=S)[nH]1` the outcome was “inactive”.
With `COc1ccc(OC(F)(F)F)cc1CN[C@H]1CCCN[C@H]1c1ccccc1` the outcome was “inactive”.
In the case of `Cc1ncc([C@@H](CCCCCCc2ccc3c(n2)NCCC3)CC(=O)O)cn1`, the outcome is reported as “inactive”.
`CCCOc1ccc(S(=O)(=O)N2CCN(CC)CC2)cc1-c1nc2c(CC)n(Cc3ccccn3)nc2c(=O)[nH]1` was tested, and the outcome was “inactive”.
`O=C(Nc1ccc([N+](=O)[O-])cc1Cl)c1cc(Cl)ccc1O` was tested, and the outcome was “inactive”.
For `Cc1nc(-c2ccccn2)ncc1C(=O)Nn1cc(C)c2cc(F)ccc21`, the outcome was “inactive”.
With `CC(C)CCCCCCc1ccc(O)cc1` the outcome was “inactive”.
For `S=C(S)NCCNC(=S)S.[Mn+2].[S-]C([S-])=NCCN=C([S-])[S-].[Zn+2]`, the AC50 was 7.49 µM (active) and 1.15 µM (active).
`COCCO` was tested, and the outcome was “inactive”.
